Test results: PubChem BioAssay
Activity calls are given as the source filed them.

Key:
[1] = small molecules captured by biotinylated probe aFSTL3 – biochemical, small-molecule microarray, fluorescence 635/667, stem cell growth factor project, primary screen (AID 1064); settings: higher = more signal;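 also: measures binding of the biotinylated anti-FSTL3 antibody to printed compounds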
[2] = binders from COS7 lysate, DM2A8 probe, primary screen, torsin A project, cell lysate, small-molecule microarray, fluorescence 635/667 (AID 1065); settings: higher = more signal, COS7 lysate expressing mutant human TOR1A
[3] = small molecules captured by biotinylated probe aFGF2 – biochemical, small-molecule microarray, fluorescence 635/667, stem cell growth factor project, primary screen (AID 1067); settings: higher = more signal;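 also: measures binding of biotinylated aFGF2 protein to printed compounds on slides; z-score merges feature fluorescence and signal-to-noise across triplicate slides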
[4] = small molecules captured by biotinylated probe aFGF10 – biochemical, small-molecule microarray, fluorescence 635/667, stem cell growth factor project, primary screen (AID 1071); settings: higher = more signal;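 also: score merges 667 nm spot intensity and signal to noise from triplicate slides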
[5] = target: Neurogenic locus notch homolog protein 2 (Homo sapiens) (UniProt Q04721); test: small molecules binding Notch2 protein – biochemical, small-molecule microarray, 635 nm fluorescence, stem cell growth factors, primary screen (AID 1073); settings: higher = more signal
[6] = target: Pro-neuregulin-1, membrane-bound isoform (Homo sapiens) (UniProt Q02297); test: small molecules binding neuregulin-1 protein – biochemical, small-molecule microarray, fluorescence 635/667, psychiatric disease protein project, primary screen (AID 1075); settings: NRG1 binding, 635 nm fluorescence, higher = more signal;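 also: score combines 667 nm spot fluorescence with signal to noise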
[7] = test system: Neuregulin-1 EGF-like domain; test: small molecules binding NRG1 EGF domain – biochemical, small-molecule microarray, 635 nm fluorescence, primary screen (AID 1081); settings: higher = more signal;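 also: binding of the protein to compounds printed on small-molecule microarray slides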
[8] = FRG1 expression reporter modulators in myotubes – cell-based, C2C12 myotubes, firefly/Renilla luciferase, luminescence, FRG1 inhibition for FSHD, primary screen (AID 1084); settings: FRG1 promoter luciferase, higher = more signal, called active from +8 up or from −8 down
[9] = small molecules captured by biotinylated probe aFST – biochemical, small-molecule microarray, fluorescence 635/667, stem cell growth factor project, primary screen (AID 1086); settings: higher = more signal;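 also: score merges 667 nm fluorescence with signal-to-noise of each printed compound spot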
[10] = binders of probe aHhip on microarray, primary screen, stem cell growth factor project, biochemical, small-molecule microarray, fluorescence 635/667 (AID 1087); settings: higher = more signal;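 also: score merges spot fluorescence at 667nm with spot signal to noise ratio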
[11] = test system: PRMT1 (protein arginine N-methyltransferase 1); test: small molecules binding arginine methyltransferase PRMT1 – biochemical, small-molecule microarray, 635 nm fluorescence, primary screen (AID 1088); settings: higher = more signal;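 also: binding of Prmt1 protein to compounds spotted on small-molecule microarray slides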
[12] = growth effects on S. cerevisiae YJM789 – YJM789 clinical isolate, OD600, 24 h, basal, primary screen (AID 1089); settings: higher = more signal, called active from +8 up or from −8 down;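 also: growth of clinical yeast isolate S. cerevisiae YJM 789 seeded 1000 cells per well; test concentration not given here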
[13] = S. pombe growth modifiers, basal conditions – strain 972, OD600, 24 h, no modulator, primary screen (AID 1090);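 also: basal condition with compound alone and no growth modifier present; test concentration not given here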; settings: S. pombe 972 growth, higher = more signal, called active from +8 up or from −8 down
[14] = budding yeast growth modifiers under rapamycin – strain BY4716, OD600, 96 h, primary screen (AID 1091); also: test concentration not given here; settings: S. cerevisiae BY4716 + rapamycin, higher = more signal, called active from +8 up or from −8 down
[15] = target: Torsin-1A-interacting protein 2 (Homo sapiens) (UniProt Q8NFQ8); test: small molecules binding lysate-expressed LULL1 – cell lysate, human LULL1 lysate, 635/667 nm fluorescence, primary screen (AID 1092); settings: small-molecule microarray, hLULL1 lysate binding, 635 nm fluorescence; higher = more signal;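 also: probe is lysate of COS7 cells overexpressing human LULL1; score merges per-feature 667 nm fluorescence with signal-to-noise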
[16] = optical density change of DRC41 E. coli – strain DRC41, OD650, 24 h, E. coli filamentation project, primary screen (AID 1093);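 also: MC1000 strain lacking acrAB efflux and sulA so SOS filamentation is blocked; test concentration not given here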; settings: E. coli DRC41 growth, higher = more signal, called active from +8 up or from −8 down
[17] = probe aLefty2 binding to arrayed compounds – biochemical, biotinylated probe, 635/667 nm fluorescence, primary screen (AID 1094); settings: small-molecule microarray, higher = more signal;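 also: score merges spot fluorescence near 667 nm with spot signal-to-noise ratio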
[18] = test system: Noggin (protein binding on small-molecule microarray); test: small molecules binding Noggin protein – biochemical, 635/667 nm fluorescence, primary screen (AID 1095); settings: 635 nm fluorescence, higher = more signal;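 also: score merges 667 nm feature fluorescence with signal to noise over triplicate slides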
[19] = target: Neurogenic locus notch homolog protein 3 (Homo sapiens) (UniProt Q9UM47); test: small molecules binding NOTCH3 protein – biochemical, 635/667 nm fluorescence, primary screen (AID 1096); settings: small-molecule microarray, 635 nm fluorescence, higher = more signal
[20] = probe aEGFR binding to arrayed compounds – biochemical, biotinylated probe, 635/667 nm fluorescence, primary screen (AID 1097); settings: small-molecule microarray, higher = more signal;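 also: probe is a biotinylated anti-EGFR antibody binding compounds printed on slides; score combines fluorescence near 667 nm and signal to noise of each spot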

Neurogenic locus notch homolog protein 2 (Homo sapiens), sequence (Q04721 whole entry, looked up, canonical isoform): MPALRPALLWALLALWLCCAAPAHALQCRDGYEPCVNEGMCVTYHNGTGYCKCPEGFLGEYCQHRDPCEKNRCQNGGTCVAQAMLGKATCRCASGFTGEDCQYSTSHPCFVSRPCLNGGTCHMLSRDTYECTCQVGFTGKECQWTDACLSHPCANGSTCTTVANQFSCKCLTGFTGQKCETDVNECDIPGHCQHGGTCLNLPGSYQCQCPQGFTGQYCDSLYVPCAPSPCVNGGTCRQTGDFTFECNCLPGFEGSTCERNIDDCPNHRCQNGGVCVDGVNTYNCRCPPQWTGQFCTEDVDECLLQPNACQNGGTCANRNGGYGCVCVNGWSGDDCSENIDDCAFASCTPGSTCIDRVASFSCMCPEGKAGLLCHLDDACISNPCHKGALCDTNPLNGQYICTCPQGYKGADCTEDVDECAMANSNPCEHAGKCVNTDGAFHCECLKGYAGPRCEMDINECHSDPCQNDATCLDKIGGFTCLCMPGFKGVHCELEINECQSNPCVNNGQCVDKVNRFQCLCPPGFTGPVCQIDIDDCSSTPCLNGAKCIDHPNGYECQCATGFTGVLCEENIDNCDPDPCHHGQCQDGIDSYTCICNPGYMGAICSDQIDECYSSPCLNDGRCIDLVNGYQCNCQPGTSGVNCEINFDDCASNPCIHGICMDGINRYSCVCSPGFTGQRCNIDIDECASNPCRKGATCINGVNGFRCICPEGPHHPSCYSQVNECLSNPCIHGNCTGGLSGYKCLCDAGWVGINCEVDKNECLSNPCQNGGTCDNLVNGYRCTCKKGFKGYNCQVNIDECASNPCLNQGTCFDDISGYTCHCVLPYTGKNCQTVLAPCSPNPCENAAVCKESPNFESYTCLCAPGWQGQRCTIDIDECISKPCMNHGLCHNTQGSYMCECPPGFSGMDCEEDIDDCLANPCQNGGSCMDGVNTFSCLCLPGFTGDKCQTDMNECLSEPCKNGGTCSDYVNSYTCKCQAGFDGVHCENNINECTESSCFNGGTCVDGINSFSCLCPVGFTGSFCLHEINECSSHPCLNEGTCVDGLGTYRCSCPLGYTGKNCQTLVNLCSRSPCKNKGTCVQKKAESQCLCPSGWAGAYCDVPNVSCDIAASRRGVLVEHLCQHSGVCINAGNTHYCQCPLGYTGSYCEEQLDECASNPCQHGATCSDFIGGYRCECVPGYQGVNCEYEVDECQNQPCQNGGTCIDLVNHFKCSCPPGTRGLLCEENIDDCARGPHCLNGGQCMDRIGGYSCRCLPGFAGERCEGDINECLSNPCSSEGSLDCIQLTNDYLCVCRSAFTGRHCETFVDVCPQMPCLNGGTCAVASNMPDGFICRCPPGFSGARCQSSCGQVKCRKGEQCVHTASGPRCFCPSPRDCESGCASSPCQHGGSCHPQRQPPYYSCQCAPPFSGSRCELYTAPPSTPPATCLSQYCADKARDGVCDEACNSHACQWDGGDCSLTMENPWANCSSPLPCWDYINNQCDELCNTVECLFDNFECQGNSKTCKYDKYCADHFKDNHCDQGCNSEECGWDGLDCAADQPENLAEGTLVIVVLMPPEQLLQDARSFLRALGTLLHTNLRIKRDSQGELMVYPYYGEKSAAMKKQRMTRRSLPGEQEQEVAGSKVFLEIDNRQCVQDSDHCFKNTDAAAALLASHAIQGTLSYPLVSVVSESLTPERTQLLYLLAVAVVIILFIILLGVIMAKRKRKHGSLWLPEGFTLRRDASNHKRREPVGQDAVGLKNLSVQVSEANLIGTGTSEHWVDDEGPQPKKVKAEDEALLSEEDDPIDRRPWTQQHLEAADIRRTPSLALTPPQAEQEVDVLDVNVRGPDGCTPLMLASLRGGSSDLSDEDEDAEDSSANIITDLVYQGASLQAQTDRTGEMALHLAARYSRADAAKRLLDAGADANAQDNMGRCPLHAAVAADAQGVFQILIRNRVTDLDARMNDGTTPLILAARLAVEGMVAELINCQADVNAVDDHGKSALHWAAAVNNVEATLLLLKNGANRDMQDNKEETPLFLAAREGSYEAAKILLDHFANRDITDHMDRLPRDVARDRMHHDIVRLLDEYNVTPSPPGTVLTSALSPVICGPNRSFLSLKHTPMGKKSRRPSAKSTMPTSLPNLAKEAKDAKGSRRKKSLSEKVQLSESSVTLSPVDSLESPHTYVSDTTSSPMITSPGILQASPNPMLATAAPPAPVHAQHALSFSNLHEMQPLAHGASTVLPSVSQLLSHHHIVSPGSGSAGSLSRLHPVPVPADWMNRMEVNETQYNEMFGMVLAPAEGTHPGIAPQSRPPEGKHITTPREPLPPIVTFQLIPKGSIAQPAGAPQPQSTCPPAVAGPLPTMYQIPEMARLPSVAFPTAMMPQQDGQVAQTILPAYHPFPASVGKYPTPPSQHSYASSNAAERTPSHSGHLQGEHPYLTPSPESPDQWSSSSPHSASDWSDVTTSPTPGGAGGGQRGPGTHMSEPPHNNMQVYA
Torsin-1A-interacting protein 2 (Homo sapiens), sequence (Q8NFQ8 whole entry, looked up): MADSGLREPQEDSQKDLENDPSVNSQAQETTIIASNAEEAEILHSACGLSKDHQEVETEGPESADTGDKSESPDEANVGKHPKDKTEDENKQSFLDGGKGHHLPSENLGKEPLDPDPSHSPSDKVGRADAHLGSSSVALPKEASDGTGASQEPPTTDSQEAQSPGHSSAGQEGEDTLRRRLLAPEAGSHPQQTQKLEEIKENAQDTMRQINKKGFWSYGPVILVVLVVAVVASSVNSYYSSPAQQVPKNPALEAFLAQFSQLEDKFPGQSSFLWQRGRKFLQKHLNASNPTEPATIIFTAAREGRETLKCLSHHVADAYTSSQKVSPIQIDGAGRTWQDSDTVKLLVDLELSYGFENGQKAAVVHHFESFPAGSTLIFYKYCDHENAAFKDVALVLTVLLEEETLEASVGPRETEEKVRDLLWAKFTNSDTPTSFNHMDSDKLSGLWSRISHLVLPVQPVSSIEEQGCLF
Pro-neuregulin-1, membrane-bound isoform (Homo sapiens), sequence (Q02297 whole entry, looked up, the tested form may be a part, canonical isoform): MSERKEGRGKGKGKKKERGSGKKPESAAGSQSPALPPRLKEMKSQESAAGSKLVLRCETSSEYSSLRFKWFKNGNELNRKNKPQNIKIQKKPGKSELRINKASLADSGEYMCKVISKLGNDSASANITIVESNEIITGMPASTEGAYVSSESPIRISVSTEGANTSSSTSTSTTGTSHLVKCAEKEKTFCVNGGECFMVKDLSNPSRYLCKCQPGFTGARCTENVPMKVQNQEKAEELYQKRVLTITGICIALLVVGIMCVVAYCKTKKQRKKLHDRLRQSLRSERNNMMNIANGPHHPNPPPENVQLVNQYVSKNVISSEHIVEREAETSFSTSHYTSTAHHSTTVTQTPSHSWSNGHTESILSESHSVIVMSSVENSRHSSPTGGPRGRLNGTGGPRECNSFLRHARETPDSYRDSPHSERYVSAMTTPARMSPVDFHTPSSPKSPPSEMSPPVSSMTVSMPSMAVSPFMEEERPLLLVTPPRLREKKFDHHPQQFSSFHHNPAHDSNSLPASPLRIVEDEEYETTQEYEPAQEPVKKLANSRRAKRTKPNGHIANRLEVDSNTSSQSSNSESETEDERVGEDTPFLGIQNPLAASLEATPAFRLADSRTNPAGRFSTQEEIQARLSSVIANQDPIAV

Structure (SMILES)	composite z-score [1]	composite z-score [2]	composite z-score [3]	composite z-score [4]	composite z-score [5]	composite z-score [6]	composite z-score [7]	z-score [8]	composite z-score [9]	composite z-score [10]	composite z-score [11]	z-score [12]	z-score [13]	z-score [14]	composite z-score [15]	z-score [16]	composite z-score [17]	composite z-score [18]	composite z-score [19]	composite z-score [20]
COCCn1c(C(=O)N2CCCC2)cc2c1C[C@H]1CN(C(=O)c3ccccc3)[C@@](Cc3ccccc3)(C(=O)OC)[C@@H]21	0.288	1.16	0.576	0.888	1.11	2.16	1.42	2.7 (inactive)	1.11	0.688	1.28	0.448 (inactive)	0.105 (inactive)	0.573 (inactive)	3.11	0.0508 (inactive)	0.907	0.386	0.805	0.827
O=C1OCCC=C[C@H]2OC34C=CCN(CCN5CCOCC5)C(=O)[C@H]3N(CCCO)C(=O)[C@@H]4C12 (stereo not given in full)	-0.0143	-2.48	-0.14	-0.776	-0.956	0.399	-0.873	0.122 (inactive)	-0.272	-0.0994	0.0132	-0.728 (inactive)	-1.14 (inactive)	0.229 (inactive)	2.98	0.922 (inactive)	-0.257	-0.293	0.329	-0.166
CN(C)CCCC[C@@H]1NC(=O)[C@H]2C[C@@H](C(=O)NCc3ccc(F)cc3)[C@@H](c3ccc(O)cc3)N2C1=O	0.0653	0.412	-0.0904	0.268	0.201	0.865	1.25	1.07 (inactive)	-0.0224	0.028	1.56	-0.42 (inactive)	-1.1 (inactive)	-0.462 (inactive)	1.42	0.539 (inactive)	0.0672	1.78	0.719	0.0579
[N-]=[N+]=NCc1ccccc1C[C@]1(C(=O)N2CCCCC2)N=C(c2ccc(OCCCO)cc2)O[C@H]1c1ccccc1	0.393	0.449	-0.0165	0.39	1.07	0.618	0.849	-4.27 (inactive)	0.485	0.0722	0.762	0.202 (inactive)	-1.1 (inactive)	22.5 (active)	2.46	1.31 (inactive)	0.124	0.0914	0.344	-0.125
CN(C)C(=O)[C@@]1(CCS(=O)(=O)c2ccccc2)N=C(c2ccc(OCCCO)cc2)O[C@H]1c1ccccc1N=[N+]=[N-]	-0.35	0.259	0.167	0.792	1.32	1.55	0.551	0.401 (inactive)	1.49	-0.0994	1.55	-1.01 (inactive)	-0.173 (inactive)	0.914 (inactive)	3.1	0.635 (inactive)	0.0554	0.987	1.11	-0.0168
[N-]=[N+]=Nc1ccccc1[C@@H]1OC(c2ccc(OCCCO)cc2)=N[C@]1(Cc1ccccc1)C(N)=O	0.379	-0.334	-0.0543	0.505	0.824	1.17	0.884	0.377 (inactive)	0.277	-0.0994	-0.0138	0.622 (inactive)	-1.21 (inactive)	-0.026 (inactive)	2.04	1.74 (inactive)	0.0529	-0.231	0.383	0.224
CCc1cccc(NC(=O)O[C@H]2[C@H](OC(=O)Nc3ccc4c(c3)OCO4)[C@H](OC(=O)Nc3ccc4c(c3)OCO4)[C@@H](OC)O[C@@H]2CO)c1	0.0053	0.052	-0.0158	0.263	0.603	0.979	1.32	4.53 (inactive)	0.318	-0.0645	1.55	1.5 (inactive)	1.09 (inactive)	7.36 (inactive)	3.05	0.641 (inactive)	0.0386	0.795	1.08	-0.13
CN(C)CCCCNC(=O)[C@H]1C[C@H]2C(=O)N[C@@H](Cc3ccccc3)C(=O)N2[C@H]1c1cccc(OCCO)c1	0.863	0.46	-0.158	-0.436	-0.252	0.136	0.606	3.32 (inactive)	-0.549	0.0092	0.193	-1.11 (inactive)	0.0737 (inactive)	-0.247 (inactive)	0.33	1.13 (inactive)	-0.0924	0.622	0.307	-0.0512
C=CCC(OC(C)=O)[C@@H]1[C@@H](N(Cc2ccc(-c3ccccc3)cc2)C(=O)c2cccc3ccccc23)c2cc(OCCCO)ccc2N1C(=O)c1ccc2ccccc2c1 (stereo not given in full)	-0.254	-0.0509	-0.0973	0.246	0.045	-0.179	-0.172	-0.891 (inactive)	0.277	-0.0672	0.189	-0.521 (inactive)	-0.328 (inactive)	-0.569 (inactive)	0.813	-0.584 (inactive)	0.0802	-0.106	-0.0403	-0.136
COCC(=C=CC[C@@H](O)c1ccc(OCCO)cc1)C[C@@H](O)COCc1ccccc1	0.158	-0.187	-0.015	0.734	0.726	1.11	1.07	-1.1 (inactive)	0.543	0.111	1.55	-1.31 (inactive)	-0.979 (inactive)	-0.474 (inactive)	3.16	1.55 (inactive)	0.0282	1.43	0.964	0.049
CCOC(=O)C1=C[C@@H](C(C)(C)C)N(S(=O)(=O)c2ccc(C)cc2)[C@H]1c1ccccc1Cl	0.284	0.534	0.122	0.624	1.61	1.25	1.14	-2.24 (inactive)	1.07	0.0401	1.53	0.168 (inactive)	2.3 (inactive)	2.15 (inactive)	2.61	-0.766 (inactive)	0.144	0.614	1.05	0.0522
COc1cccc(OC)c1C(=O)O[C@H]1[C@@H]2OC(=O)[C@H](Cc3cccc(Br)c3)C/C=C/C[C@@H](Cc3cccc(Br)c3)C(=O)O[C@H]2[C@@H](OC)O[C@@H]1CO	0.0113	0.94	-0.0262	0.205	0.194	1.28	0.945	-0.199 (inactive)	0.401	0.101	1.4	-0.372 (inactive)	-0.246 (inactive)	0.231 (inactive)	1.08	-1.17 (inactive)	-0.0711	0.8	0.541	-0.0678
COCCOC(=O)N1C(=O)[C@@]2(c3cc(C#CCC(C(=O)OC)C(=O)OC)ccc31)[C@H](C(=O)N1CCc3cc(OC)c(OC)cc3C1)[C@H]1C(=O)O[C@H](c3ccccc3)[C@H](c3ccccc3)N1[C@@H]2c1ccc(O)cc1	-0.318	0.731	0.0732	0.858	1.54	0.729	1.23	0.217 (inactive)	0.346	-0.0459	1.54	0.215 (inactive)	0.233 (inactive)	0.773 (inactive)	1.99	0.204 (inactive)	0.0704	1.19	1.08	0.135
O=C1O[C@H](c2ccccc2)[C@H](c2ccccc2)N2[C@H]1[C@@H](C(=O)N1CCN(c3ncccn3)CC1)[C@]1(C(=O)Nc3ccccc31)[C@H]2c1ccc(O)cc1	0.258	0.918	-0.0718	0.366	0.239	1.23	1.28	1.07 (inactive)	0.3	0.0972	1.51	1.92 (inactive)	0.116 (inactive)	3.6 (inactive)	3.06	0.913 (inactive)	0.032	0.0775	0.305	-0.0936
COc1cc2c(cc1O)C(c1ccc(CN3CCCC3)cc1)N(Cc1cccc(OC(F)(F)F)c1)CC2 (stereo not given)	0.254	0.956	-0.0568	0.0247	0.473	1.56	1.27	-0.232 (inactive)	0.155	-0.0317	0.996	-26.1 (active)	-20.2 (active)	-3.95 (inactive)	3.04	-6.17 (inactive)	0.045	0.0433	0.499	0.213
CC(C)C[C@H]1NC(=O)[C@@]23C(=O)N[C@@H](Cc4ccccc4)C2[C@H](C)[C@@]2(C)O[C@H]2C3/C=C/C/C=C\CNC(=O)[C@@H]2CCCN2C1=O (stereo not given in full)	-0.504	-0.39	-0.078	0.774	0.303	0.912	0.665	0.31 (inactive)	0.52	-0.0645	1.52	-0.397 (inactive)	-1.08 (inactive)	-0.579 (inactive)	1.58	-1.14 (inactive)	-0.147	0.588	0.696	-0.008
COc1ccc(NN2C(C(O)c3ccc(OC)cc3)C=CC3C(=O)N(C4CCCCC4)C(=O)C32)cc1 (stereo not given)	-0.147	0.191	-0.0131	0.467	1.18	1.29	0.978	1.55 (inactive)	0.775	-0.16	1.43	-0.0924 (inactive)	1.01 (inactive)	0.365 (inactive)	2.12	0.0447 (inactive)	0.103	0.157	1.08	0.21
CC(=O)c1ccc(C(O)C2C=CC3C(=O)N(C)C(=O)C3N2NC(=O)OC(C)(C)C)cc1 (stereo not given)	0.301	0.169	0.152	1.13	1.61	2.11	1.35	0.929 (inactive)	0.948	-0.154	1.54	0.269 (inactive)	1.08 (inactive)	1.59 (inactive)	3.47	-1.24 (inactive)	0.236	-0.465	1.11	0.357
COC(=O)[C@]1(CO)N=C(c2ccc(OCCCO)cc2)O[C@@H]1c1ccccc1CN=[N+]=[N-]	-0.0858	-0.132	-0.155	-0.546	-0.663	-0.12	1.16	1.7 (inactive)	-0.144	-0.286	0.575	0.11 (inactive)	0.44 (inactive)	1.85 (inactive)	0.852	0.628 (inactive)	-0.0884	0.227	-0.318	-0.285
